From PubChem
TEAD-YAP inh: TEAD-YAP interaction inhibition | HEK-TIYL cells, TEAD-Gal4/YAP UAS-luciferase luminescence | inhibition, % at 9.12 µM | 640,000 compounds, 1.4% hits | AID 1259422; in the data active = inhibition above about 32%;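 note: 0% = median of test compound wells and 100% = reference inhibitor wells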
GPR151 ag: activators of human GPR151. PathHunter beta-arrestin GPR151 cells, luminescence. activation, % at 11.2 µM. 650,000 compounds, 1% hits. AID 1508602; in the data active = activation above about 4.9%;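 note: 0% = median of compound wells and 100% = cells with positive control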
MITF primary: human MITF inhibition, primary screen | AlphaScreen MITF homodimerization, bead proximity signal | inhibition, % at 2.6 µM | 650,000 compounds, 0.91% hits; in the data active = inhibition above about 50%;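 note: 0% = vehicle wells with protein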
FBW7 activator: human FBW7 E3 ligase activation, primary screen; normalized activity (activation), % at 26.1 µM; AlphaScreen FBW7–phospho-cyclin E peptide binding, activator screen; 650,000 compounds, 0.13% hits; in the data active = normalized activity above about 1.9%;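 note: purified mutant Fbw7 with reduced substrate affinity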
Target sequence (Q969H0 whole entry, looked up): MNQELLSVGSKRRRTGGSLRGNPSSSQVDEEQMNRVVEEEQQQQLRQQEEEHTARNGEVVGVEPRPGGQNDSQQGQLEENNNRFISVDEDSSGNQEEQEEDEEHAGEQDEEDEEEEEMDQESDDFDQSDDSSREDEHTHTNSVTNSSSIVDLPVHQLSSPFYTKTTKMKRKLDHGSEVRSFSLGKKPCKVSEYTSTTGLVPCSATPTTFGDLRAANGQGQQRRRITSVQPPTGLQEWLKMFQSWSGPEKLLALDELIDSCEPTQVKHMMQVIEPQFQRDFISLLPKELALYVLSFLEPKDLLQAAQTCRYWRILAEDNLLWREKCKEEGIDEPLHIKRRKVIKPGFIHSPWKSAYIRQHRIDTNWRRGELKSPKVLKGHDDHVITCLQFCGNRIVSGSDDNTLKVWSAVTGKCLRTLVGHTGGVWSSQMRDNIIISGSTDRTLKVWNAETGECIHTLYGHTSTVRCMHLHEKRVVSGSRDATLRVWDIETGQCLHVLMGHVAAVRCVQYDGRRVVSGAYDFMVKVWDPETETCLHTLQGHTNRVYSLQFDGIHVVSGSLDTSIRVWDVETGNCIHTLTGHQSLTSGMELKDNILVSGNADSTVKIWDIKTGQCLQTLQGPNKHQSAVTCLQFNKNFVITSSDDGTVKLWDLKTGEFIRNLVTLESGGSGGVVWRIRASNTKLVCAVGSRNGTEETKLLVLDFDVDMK
GPR151 conf act: confirmation of human GPR151 activators | shares compounds with GPR151 ag | GPR151 PathHunter beta-arrestin cells, luminescence, 90 min; % of EA-reagent control over plate median | activation, % at 11.2 µM | 6,700 tested, under 10 active;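 active = mean percent activation across replicates above the confirmation screen cutoff of 4.91%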
GPR119 counter: activates human GPR119 in a GPR151 counter-screen. shares compounds with GPR151 ag. GPR119 PathHunter beta-arrestin cells, luminescence, 90 min; 0 = compound-well median, 100 = enzyme-acceptor control. activation, % at 11.2 µM. 6,700 compounds, 0.3% hits. AID 1508611;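 active = mean percent activation in the counterscreen above 29.09%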;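 note: counterscreen on off-target GPR119 to flag nonselective hits from the GPR151 activator screen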
Active calls of the source: *. Hits are enriched below; roughly 3.5% of the tested compounds scored in any of these assays.

For COC(=O)c1ccc2c(=O)n(Cc3ccc(C(=O)NCCCN4CCN(c5ccc(OC)cc5)CC4)cc3)c(=S)[nH]c2c1 the results were TEAD-YAP inh 5, GPR151 ag -1, MITF primary 16 and FBW7 activator 0.
`COc1cccc(CC2(CO)CCCN(Cc3cccc(OC)c3OC)C2)c1` (stereo not given) gave TEAD-YAP inh 6, GPR151 ag 6.2*, MITF primary 12, FBW7 activator 0, GPR151 conf act 0 and GPR119 counter -5.
For Cc1cc(C(=O)COn2nnc3ccc(Cl)cc32)c(C)n1-c1ccc2c(c1)OCCO2 the results were TEAD-YAP inh 6, GPR151 ag -1, MITF primary 14 and FBW7 activator 0.
For COCCN1C(=O)CC(CC(=O)N(C)CC(C)C)(c2ccccc2OC)C1=O (stereo not given) the results were TEAD-YAP inh -5, GPR151 ag 1, MITF primary -3 and FBW7 activator 0.
`CCN1CCN(C(=O)c2c(NC(=O)c3cccs3)sc3c2CCCC3)CC1` gave TEAD-YAP inh 1, GPR151 ag 0, MITF primary -7 and FBW7 activator 0.
For CC(C)(C)N1CC(CO)OC1c1ccccc1 (stereo not given) the results were TEAD-YAP inh 2, GPR151 ag 4.9*, MITF primary 12, FBW7 activator 0, GPR151 conf act -1 and GPR119 counter -5.
COc1ccc(C(=O)NNC(=O)C(=O)N2CCCC2)cc1OC was read as TEAD-YAP inh -6, GPR151 ag 5.6*, MITF primary 7, FBW7 activator 0, GPR151 conf act 1 and GPR119 counter 18.
For Cc1cc(NC2CC2)nc(Nc2ccc(-n3ccnc3)cc2)n1 the results were TEAD-YAP inh -12, GPR151 ag 5.3*, MITF primary -9, FBW7 activator 0, GPR151 conf act -1 and GPR119 counter -11.
`CCC(=O)Nc1cccc(NC(=S)NC(=O)c2ccccc2OC)c1` gave TEAD-YAP inh -50, GPR151 ag 8.8*, MITF primary 12, FBW7 activator 0, GPR151 conf act 0 and GPR119 counter -9.
Screening CCC(=O)N1c2ccc(S(=O)(=O)N(C)c3ccc(Br)cc3)cc2CC1C (stereo not given) returned TEAD-YAP inh -12, GPR151 ag -1, MITF primary 3 and FBW7 activator 1.
For Cc1ccc(-c2nnc(-c3ccccc3C)o2)cc1 the results were TEAD-YAP inh -33, GPR151 ag -3, MITF primary 6 and FBW7 activator 0.
Screening COc1cc([N+](=O)[O-])cc2c1NC(c1cccnc1)C1CC=CC21 (stereo not given) returned TEAD-YAP inh 0, GPR151 ag 5.2*, MITF primary 7, FBW7 activator 0, GPR151 conf act 0 and GPR119 counter -7.
Screening CC1=CC(C)C2COC(c3ccccc3O)C1C2 (stereo not given) returned TEAD-YAP inh 3, GPR151 ag 5.3*, MITF primary -1, FBW7 activator 0, GPR151 conf act 0 and GPR119 counter -5.
`Cc1noc(C)c1-c1cc(NCCN(C(C)C)C(C)C)ncn1` gave TEAD-YAP inh 8, GPR151 ag 0, MITF primary 16 and FBW7 activator 0.
`O=C(CCCCn1c(=O)[nH]c2ccsc2c1=O)N1CCC(N2CCCCC2)CC1` gave TEAD-YAP inh 5, GPR151 ag 0, MITF primary 0 and FBW7 activator 0.
`Nc1c(C(=O)Nc2ccccc2F)nnn1-c1ccccc1` gave TEAD-YAP inh -26, GPR151 ag 1, MITF primary -2 and FBW7 activator 0.
Screening CCOc1cc(/C=C/c2[nH]c(=O)[nH]c(=O)c2[N+](=O)[O-])ccc1O returned TEAD-YAP inh 1, GPR151 ag 6.5*, MITF primary 3, FBW7 activator 0, GPR151 conf act 0 and GPR119 counter -5.
For Cn1c(CC(=O)NN)nc2ccccc21 the results were TEAD-YAP inh 8, GPR151 ag 6.2*, MITF primary -2, FBW7 activator 0, GPR151 conf act 1 and GPR119 counter 7.
